Screening results as filed in PubChem BioAssay.
MCF10A rerep = DNA re-replication induction in MCF 10a cells; 350,000 compounds, 2.9% hits; MCF 10A DNA re-replication, Hoechst nuclear intensity, 48 h; Potency, µM (series often up to 46.1 µM), actives largely listed as activators; further: nearly all actives have a fitted effect of over 50% in size
RORg inh = inhibitors of mouse ROR gamma transcriptional activity | P51450 | Drosophila S2 Gal4-RORgamma UAS-luciferase reporter, 20 h | Potency, µM (doses to about 53.6 µM), usual class: inhibitors | 310,000 compounds, 5.4% hits | AID 2551; further: nearly all actives have a fitted effect of over 60% in size
Target sequence (P51450 whole entry, looked up, the tested form may be a part): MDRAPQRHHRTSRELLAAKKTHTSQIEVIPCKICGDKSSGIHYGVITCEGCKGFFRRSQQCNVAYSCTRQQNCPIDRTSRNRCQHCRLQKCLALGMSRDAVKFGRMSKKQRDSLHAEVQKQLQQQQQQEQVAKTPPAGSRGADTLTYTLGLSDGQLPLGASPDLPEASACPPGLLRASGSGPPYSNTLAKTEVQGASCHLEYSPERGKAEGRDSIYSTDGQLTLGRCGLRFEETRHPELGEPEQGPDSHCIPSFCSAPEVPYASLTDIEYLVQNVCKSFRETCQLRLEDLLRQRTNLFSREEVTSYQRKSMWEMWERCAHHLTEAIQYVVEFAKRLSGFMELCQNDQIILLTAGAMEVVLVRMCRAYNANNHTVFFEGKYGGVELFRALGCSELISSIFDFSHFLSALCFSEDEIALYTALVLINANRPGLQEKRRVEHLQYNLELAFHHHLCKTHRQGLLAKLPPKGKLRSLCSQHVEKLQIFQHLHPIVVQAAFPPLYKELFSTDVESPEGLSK
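Schneider cells (Drosophila), stable Gal4 DBD–ROR gamma + UAS-luc; 1 hr cmpd preincubation; Cu2+ induction 700 uM final; 20 hr ambient; luminescence.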
Giardia killer = Giardia lamblia killing; Giardia lamblia trophozoite viability; activity change, % at 7.66 µM, hits read low; 340,000 compounds, 0.15% hits; in the data active means activity change below about -80%; inconclusive means between about -30% and that limit;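 further: parasites exposed to compound for two days anaerobically before the ATP read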
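Viability, read as ATP luminescence: trophozoites at 100 cells/well, compound added, 48 hrs anaerobic at 37 deg C, then 15-30 min room-temperature development before reading.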
VP16 counter = inhibits Gal4-VP16 luciferase reporter, ROR gamma counter-screen | Drosophila S2 Gal4-VP16 UAS-luciferase, luminescence, 20 h | Potency, µM (series often up to 53.6 µM), most hits filed as inhibitors | 310,000 compounds, 3.5% hits;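 further: Gal4-VP16 expression switched on by copper sulfate through the metallothionein promoter; nearly all actives have a fitted effect of over 50% in size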
Chronic BCR inh = blocks chronic active B-cell receptor signaling. 340,000 compounds, 0.05% hits. AID 493014. Potency, µM (top dose mostly 46.1 µM), hits mostly inhibitors. ABC-DLBCL IkBa-CBG/CBR reporter, luminescence ratio, 4 h; active means well fitted inhibition curve with a large enough effect in the signal ratio, with a control signal flat, not every such curve was filed as active; inconclusive means small, poorly fitted or top-dose-only effect, or effect the other way, or a change in a side signal; the % refers to the signal ratio
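TMD8 ABC-DLBCL cells carrying doxycycline-inducible green luciferase fused to IkappaBalpha plus unfused red luciferase were exposed to compounds (up to 46 uM) for 4 hrs at 37C. Activity came from the overlap-corrected green/red luminescence ratio.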
SW480 rereplic = induces DNA re-replication in SW480 colon adenocarcinoma cells; SW480 DNA re-replication, Hoechst DNA content imaging, 48 h; AID 624297; 340,000 compounds, 1.8% hits; Potency, µM (doses to about 46.1 µM), hits mostly activators; further: nearly all actives have a fitted effect of over 55% in size
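Readout is total intensity of Hoechst-stained nuclei, excited at 405 nm and collected at 500-530 nm. Compound treatment lasted 48 hr at 37 C in 5% CO2 before staining.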
Numbers stand for hits; i = inactive; ? = inconclusive; nt = not tested or not shown; [ ] = another dose, or the depositor's remark. Sampled rows, rich in hits. Any-hit rate of the full collection: about 8.3%. Unless noted, the call rests on the fitted dose curve; in most records, active means well fitted curve in the direction sought with a large enough effect; inconclusive means small, poorly fitted or top-dose-only effect, or another doubt; inactive means no such curve, though single readings can be large; an effect the other way counts as inactive or inconclusive.

SMILES	MCF10A rerep	RORg inh	Giardia killer	VP16 counter	Chronic BCR inh	SW480 rereplic
Cc1cc(Cl)ccc1NC(=S)NC(C)(C)C	i	2µM	i	15.8µM	?	i
Cc1cccc(C)c1OC(=O)CSc1nnc(-c2ccccc2O)o1	18µM	?	i	?	?	i
CC1(C)CC(N=C=O)CC(C)(CN=C=O)C1 (centres undefined)	nt	i	nt	i	nt	nt
Cc1ccccc1-c1cc2c(nn1)-c1ccccc1C2=O	?	10µM	i	8.9µM	i	?
CCCNC(=S)Nc1ccc(Nc2ccccc2)cc1	i	5µM	i	16µM	i	i
S=C(Nc1ccccc1)N1CCCN1c1ccccc1	i	i	i	i	i	i
COC(=O)C1=C(C(=O)OC)[C@@H]2Nc3ccccc3[C@@]23C[C@@H](C(=O)OC)N(C(=O)c2ccco2)C3=N1	i	nt	i	nt	nt	i
c1ccc2[nH]c(CSc3nc4ccccc4o3)nc2c1	i	2µM	i	?	?	i
C=CCN(CC=C)S(=O)(=O)c1ccc(NC(=S)NC(=O)Cc2ccc(OC)cc2)cc1	i	7.1µM	i	?	i	i
CCn1c(C)nc2cc(-c3nc4n(n3)Cc3ccccc3-4)ccc21	i	0.89µM	-105	0.045µM	?	i
Cc1cccc2cc3c(NC(=O)CC(C)C)nn(C)c3nc12	?	i	i	i	i	?
O=C(C1=C[C@@H](C2CC2)C[C@@H](OCc2ccc(CO)cc2)O1)N1CCN(Cc2ccccc2)CC1	?	i	i	i	i	i[9.22 µM]
Cc1cc(C)c2ccc(N)nc2c1O	?	i[0.365 µM]	i	nt	?	?
O=C(Nc1cccc(Cl)c1)Nc1nnc(CSCCOc2ccc(Cl)cc2)s1	5.17µM	?	i	?	i	?
C=C(C)COc1ccc(-c2nc(N)ncc2-c2ccc(Br)cc2)c(O)c1	23µM	i	i	i	?	?
C/C(=N\NC(=O)C1CC1)c1ccc(C)c(C)c1	i	i	i	i	i	i
Nc1ccc(C#Cc2ccc3c(=O)c4ccccc4oc3c2)cc1	?	i	i	i	i	16µM
CCN(CC(=O)NC(c1ccccc1)c1ccccc1)Cc1nc2ccccc2c(=O)[nH]1	?	2.5µM	i	11µM	i	i[9.22 µM]
CCOC(=O)c1ccc(NC(=O)Cn2ccc([N+](=O)[O-])n2)cc1	i	i	i	i	i	i
Cn1c(CN2CCCC2)nc2cc(NC(=O)c3ccc(Cl)cc3)ccc21	?	i	i	i	?	i
COCCCn1c(=N)c(C(=O)NCc2ccc3c(c2)OCO3)cc2c(=O)n3cccc(C)c3nc21	i	nt	?	nt	nt	?
CN(C)/C=C(\C#N)C(=O)N/N=C/c1ccc(Cl)cc1	i	i	i	i	i	i
COc1cc(CNC(=O)c2nc(Cn3nc(C)c(Br)c3C)no2)cc(OC)c1	i	i	i	i	i	i
CCOC(=O)c1c(NC(=O)Cc2ccccc2)sc2c1CC(C)(C)NC2(C)C	i	i	i	i	i	i
Cc1ccc(C2=NN(C(=O)CCC(=O)O)C(c3cccs3)C2)cc1 (centres undefined)	i	i	i	i	i	i
SMILES	MCF10A rerep	RORg inh	Giardia killer	VP16 counter	Chronic BCR inh	SW480 rereplic
COCCNC(=O)c1cc2c(=O)n3cccc(C)c3nc2n(Cc2ccncc2)c1=N	i	?	i	i	i	i
CCN(CC(=O)Nc1ccccc1-c1ccccc1)Cc1nc2ccccc2c(=O)[nH]1	6.5µM	4.5µM	i	?	i	?
Cc1ccc2nc3c(cc(C(=O)NCc4cccnc4)c(=N)n3C(C)C)c(=O)n2c1	nt	i	nt	i	i	nt
CCn1c(/N=C/c2ccc(OC)cc2O)nc2ccccc21	?	20µM	i	?	i	?
COc1cc(NC(=S)N2CCN(C/C=C/c3ccccc3)CC2)cc(OC)c1	i	11.2µM	i	?	i	i
COc1cc2ncnc(Nc3ccc(F)c(Cl)c3)c2cc1OCCCN1CCOCC1	30µM	i	nt	i	nt	i
Cc1nn(CC(=O)Nc2ccc3c(c2)nc(CCN2CCCCC2)n3C)c(=O)c2ccccc12	16µM	i	i	i	?	?
CCNC(=S)Nc1sc2c(c1C#N)CCC(C)C2 (centres undefined)	i	11µM	i	?	i	i
CCSc1nsc(NC(=O)Nc2ccccc2F)n1	?	?	i	i	?	i
COC(=O)c1cc(NC(=O)/C=C/c2ccccc2)ccc1O	nt	i	nt	i	?	nt
CC(=O)Nc1ccc(S(=O)(=O)N2c3ccc(F)cc3CCC2C)cc1 (centres undefined)	?	nt	i	nt	nt	18.4µM
c1ccc(-c2noc(C34CC5CC(CC(C5)C3)C4)n2)nc1	i	i	i	i	i	i
CC(=C/c1ccco1)/C=N/NC(=O)c1ccncc1	?	i	i	i	?	i
Cc1cc(C)c2nc(N3C(=O)C(O)=C(C(=O)c4ccco4)C3c3ccc(O)cc3)sc2c1 (centres undefined)	?	nt	i	nt	?	i
O=C(O)c1ccc(CN2C(=O)CSC2=S)cc1	5.2µM	10µM	i	?	i	i
Cc1c(Cl)cccc1NC(=O)CSC(C)c1nc2ccccc2c(=O)[nH]1 (centres undefined)	i	i	i	i	i	i
Cc1cc(C)nc(NC(=NCCc2c[nH]c3ccccc23)NC(=O)C(C)(C)C)n1	i	7.1µM	i	?	i	?
Cc1ccc(C(=O)NC(=S)Nc2ccc(N3CCOCC3)cc2)c(C)c1	i	2.51µM	i	25.1µM	i	i
Nc1ccc(C(=O)N/N=C/c2cn(Cc3ccccc3F)c3ccccc23)cc1	i	14.1µM	i	?	?	i
O=C(CO/N=C/c1ccccc1OC(F)F)N1CCc2ccccc21	i	i[10 µM]	i	i	i	i
CCC(c1nc2ccccc2c(=O)n1-c1nc2ccccc2s1)N1C(=O)c2ccccc2C1=O (centres undefined)	i	i	i	?	?	7.31µM
O=C(CCC(=O)Nc1cccc(Cl)c1)N/N=C/c1cc([N+](=O)[O-])ccc1O	i	11µM	i	?	i	?
CC(=O)N1CCN(Cc2nc3cc(NC(=O)Nc4ccccc4)ccc3n2C)CC1	i	i	i	i	i	i
Cc1[nH]c(C)c(S(=O)(=O)NCCc2ccccc2)c1C(=O)N1CCCCC1	i	i	i	i	i	i
Cc1ccc(Cl)cc1N1CCN(C(=O)c2ccc(CN3CCOCC3)cc2)CC1	i	i	i	i	?	i
Clc1cc(Cl)cc(Cl)c1	nt	i	nt	i	nt	nt
COC(=O)C(=NNc1c(C)n(C)n(-c2ccccc2)c1=O)C(=O)OC	i	i	i	i	i	i
COc1ccc(C2CC(c3ccccc3)=NN2C(=S)Nc2ccccc2)cc1 (centres undefined)	i	?	i	i	i	i
